“And” between values parts separate entries of the source, which are not always exact repeats. Equal entries are not always repeated. Results filed as inconclusive are left out. The source made the active and inactive calls. The call rests on the fitted dose curve.
Experiment: qHTS assay to identify small molecule agonists of the AP-1 signaling pathway - cell viability counter screen (AID 1159525); further: nearly all actives have a fitted effect of over 55% in size; further: potency means the concentration at half of the fitted maximal effect
Settings: ME-180 AP-1-bla cells viability, ATP luminescence, 5 h; series mostly up to 76.8 µM; viability change, negative = cytotoxic: at the top concentration
Procedure, shortened: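 Intracellular ATP by Cell Titer Glo luminescence (30 min, RT) in the same ME-180 AP-1-bla wells after the 5 h compound exposure at 37 °C. Normalised to tetra n-octyl ammonium bromide and DMSO controls.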

| Structure (SMILES) | Potency | viability change, negative = cytotoxic |
| --- | --- | --- |
| CC(C)(C)CC(C)(C)c1ccc(O)cc1 | 17.4 µM (active) | – |
| CNC(=O)Oc1cccc(N=CN(C)C)c1 | – | 9.39% (inactive) |
| c1ccc2sc(SNC3CCCCC3)nc2c1 | inactive | – |
| O=C(N[C@H]1CN2CCC1CC2)c1ccc2c(c1)OCCO2 | – | -2.79% (inactive) |
| C=CCOC(=O)C(C)(C)OC(=O)c1cc(-n2c(=O)cc(C(F)(F)F)n(C)c2=O)ccc1Cl | – | 1.45% (inactive) |
| C=CCc1ccc(OC(=O)Cc2ccccc2)c(OC)c1 | – | -0.102% (inactive) |
| O=[N+]([O-])O[C@H]1CO[C@H]2[C@@H]1OC[C@H]2O[N+](=O)[O-] | – | -0.955% [at 35.3 µM] (inactive) |
| C[C@H]1[C@@H]2Cc3ccc(O)cc3[C@@]1(C)CCN2C | – | 5.04% [at 200 µM] (inactive) |
| Cc1cnc(C2=NC(C)(C(C)C)C(=O)N2)c(C(=O)O)c1 (centres undefined) | – | 0.724% (inactive) |
| Cc1ncc(C[n+]2csc(CCO)c2C)c(N)n1 | – | -26.6% (inactive) |
| COc1cc(CC(C)N)c(OC)cc1Br (centres undefined) | – | 1.53% (inactive) |
| C[Si](Cn1cncn1)(c1ccc(F)cc1)c1ccc(F)cc1 | inactive | – |
| Cc1nc2ccccc2c(=O)n1-c1ccccc1Cl | – | 0.379% (inactive) |
| CN(C)C(=O)Nc1cccc(OC(=O)NC(C)(C)C)c1 | – | 3.86% (inactive) |
| CN(C)c1ccc(N=O)cc1 | 21.9 µM (active) and 30.9 µM (active) | – |
| NP(N)(=O)NC(=O)c1ccc(F)cc1 | – | -5.03% [at 35.3 µM] (inactive) |
| OC[P+](CO)(CO)CO | inactive | – |
| C[C@@H]1C[C@@H]([C@H](O)CC2CC(=O)NC(=O)C2)C(=O)[C@@H](C)C1 | inactive | – |
| COC1=CC(=O)O[C@@H](/C=C/c2ccc3c(c2)OCO3)C1 | – | -0.166% (inactive) |
| CCN(C(C)=O)c1cccc(-c2ccnc3c(C#N)cnn23)c1 | – | -1.95% [at 35.3 µM] (inactive) |

| Structure (SMILES) | Potency | viability change, negative = cytotoxic |
| --- | --- | --- |
| CCOC(=O)c1cn2nc(OP(=S)(OCC)OCC)cc2nc1C | – | -12.1% (inactive) |
| O=C(O)CCCOc1ccc(Cl)cc1Cl | inactive | – |
| COc1ccc(C(=O)c2c(C)n(CCN3CCOCC3)c3ccccc23)cc1 | – | -4.22% [at 35.3 µM] (inactive) |
| O=C(N/N=C/c1ccc([N+](=O)[O-])o1)c1cc([N+](=O)[O-])cc([N+](=O)[O-])c1O | – | -1.58% [at 35.3 µM] (inactive) |
| Oc1cccc(Cl)c1 | – | 0.628% (inactive) |
| Cc1ccccc1 | – | 1.16% (inactive) |
| O=C(NC(=O)c1cc(F)c(F)cc1Cl)Nc1cc(F)ccc1N1CCC(C(=O)O)CC1 | – | -7.37% [at 35.3 µM] (inactive) |
| O=C(Cc1ccccc1)c1ccccc1 | – | -0.421% (inactive) |
| CCOP(=S)(S)OCC | – | -4.72% (inactive) |
| C[C@]12C=CC3=C4CCC(=O)C=C4CC[C@H]3[C@@H]1CC[C@@H]2O | – | 4.22% (inactive) |
| CCCC[N+](CCCC)(CCCC)CCCC | – | 0.45% (inactive) |
| CCCCC(CC)CO[N+](=O)[O-] (centres undefined) | – | 0.538% (inactive) |
| O=C(O)c1cc(Cl)ccc1Cl | – | 3.46% (inactive) |
| Nc1ccccc1C(=O)OCCc1ccccc1 | – | -18.1% (inactive) |
| CCCSP(=S)(OCC)Oc1ccc(SC)cc1 (centres undefined) | – | -0.725% (inactive) |
| CC(Oc1cccc(Cl)c1)C(=O)O (centres undefined) | – | 5.81% (inactive) |
| Nc1c(Br)cc(Br)c2c1C(=O)c1ccccc1C2=O | – | 1.64% [at 15.8 µM] (inactive) |
| C=CC(=O)NC(C)(C)CC(C)=O | – | -8.69% (inactive) |
| CCCBr | – | -1.6% (inactive) |

Experiment: qHTS assay to identify small molecule agonists of the AP-1 signaling pathway (AID 1159526); further: on the % scale 0 is the no-effect control and ±100 the full control effect
Settings: ME-180 (cervical carcinoma) AP-1-bla reporter, beta-lactamase FRET ratio, 5 h; series mostly up to 76.8 µM; activation: at the top concentration

| Structure (SMILES) | activation | Potency |
| --- | --- | --- |
| CNC(=O)Oc1cccc(N=CN(C)C)c1 | -0.417% (inactive) | – |
| O=C(N[C@H]1CN2CCC1CC2)c1ccc2c(c1)OCCO2 | -1.58% (inactive) | – |
| C=CCOC(=O)C(C)(C)OC(=O)c1cc(-n2c(=O)cc(C(F)(F)F)n(C)c2=O)ccc1Cl | 6.25% (inactive) | – |
| C=CCc1ccc(OC(=O)Cc2ccccc2)c(OC)c1 | -1.16% (inactive) | – |
| O=[N+]([O-])O[C@H]1CO[C@H]2[C@@H]1OC[C@H]2O[N+](=O)[O-] | 0.644% [at 35.3 µM] (inactive) | – |
| C[C@H]1[C@@H]2Cc3ccc(O)cc3[C@@]1(C)CCN2C | 0.0102% [at 200 µM] (inactive) | – |
| Cc1cnc(C2=NC(C)(C(C)C)C(=O)N2)c(C(=O)O)c1 (centres undefined) | -2.68% (inactive) | – |
| Cc1ncc(C[n+]2csc(CCO)c2C)c(N)n1 | 6.78% (inactive) | – |
| COc1cc(CC(C)N)c(OC)cc1Br (centres undefined) | 2.62% (inactive) | – |
| C[Si](Cn1cncn1)(c1ccc(F)cc1)c1ccc(F)cc1 | – | inactive |
| Cc1nc2ccccc2c(=O)n1-c1ccccc1Cl | -3.06% (inactive) | – |
| CN(C)C(=O)Nc1cccc(OC(=O)NC(C)(C)C)c1 | -3.35% (inactive) | – |
| NP(N)(=O)NC(=O)c1ccc(F)cc1 | -2.72% [at 35.3 µM] (inactive) | – |
| OC[P+](CO)(CO)CO | 23.2% (inactive) | – |
| COC1=CC(=O)O[C@@H](/C=C/c2ccc3c(c2)OCO3)C1 | 0.854% (inactive) | – |
| CCN(C(C)=O)c1cccc(-c2ccnc3c(C#N)cnn23)c1 | -2.53% [at 35.3 µM] (inactive) | – |
| CCOC(=O)c1cn2nc(OP(=S)(OCC)OCC)cc2nc1C | -1.17% (inactive) | – |
| O=C(O)CCCOc1ccc(Cl)cc1Cl | 1.59% (inactive) | – |

| Structure (SMILES) | activation | Potency |
| --- | --- | --- |
| COc1ccc(C(=O)c2c(C)n(CCN3CCOCC3)c3ccccc23)cc1 | 0.797% [at 35.3 µM] (inactive) | – |
| O=C(N/N=C/c1ccc([N+](=O)[O-])o1)c1cc([N+](=O)[O-])cc([N+](=O)[O-])c1O | -0.771% [at 35.3 µM] (inactive) | – |
| Oc1cccc(Cl)c1 | 0.604% (inactive) | – |
| Cc1ccccc1 | -3.13% (inactive) | – |
| O=C(NC(=O)c1cc(F)c(F)cc1Cl)Nc1cc(F)ccc1N1CCC(C(=O)O)CC1 | -0.128% [at 35.3 µM] (inactive) | – |
| O=C(Cc1ccccc1)c1ccccc1 | 6.58% (inactive) | – |
| CCOP(=S)(S)OCC | 11.9% (inactive) | – |
| C[C@]12C=CC3=C4CCC(=O)C=C4CC[C@H]3[C@@H]1CC[C@@H]2O | – | inactive |
| CCCC[N+](CCCC)(CCCC)CCCC | 1.28% (inactive) | – |
| CCCCC(CC)CO[N+](=O)[O-] (centres undefined) | -5.51% (inactive) | – |
| O=C(O)c1cc(Cl)ccc1Cl | -3% (inactive) | – |
| Nc1ccccc1C(=O)OCCc1ccccc1 | 9.51% (inactive) | – |
| CCCSP(=S)(OCC)Oc1ccc(SC)cc1 (centres undefined) | -3.56% (inactive) | – |
| CC(Oc1cccc(Cl)c1)C(=O)O (centres undefined) | 1.62% (inactive) | – |
| Nc1c(Br)cc(Br)c2c1C(=O)c1ccccc1C2=O | 0.821% [at 15.8 µM] (inactive) | – |
| C=CC(=O)NC(C)(C)CC(C)=O | -6.99% (inactive) | – |
| CCCBr | 2.65% (inactive) | – |
